Measured values published in PubChem BioAssay (Tox21).
Results filed as inconclusive are left out. Entries that show only a call come without a potency. Values without a mark were called inactive. The source made the active and inactive calls. Unless noted, calls follow the shape of the dose curve; as a rule, active = well fitted curve in the direction sought with a large enough effect in the repeat runs; inconclusive = weak or mixed curves; inactive = no such curve, though single readings can be large; an effect the other way counts as inactive or inconclusive.

Experiments:
[1] = target: Retinoic acid receptor RXR-alpha (Homo sapiens) (UniProt P19793); experiment: qHTS assay to identify small molecule agonists of the RXR signaling pathway (AID 1159527; calls by dose curve; also: nearly all actives have a fitted effect of over 35% in size; also: potency is read from the fitted curve at half-maximal effect)
Method in brief: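 Fluorescence ratio readout (460 vs 530 nm) from GeneBLAzer RXR-alpha HEK 293T cells after 16 hr compound treatment; cells seeded 5 hr beforehand in low-serum, charcoal-stripped medium.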

[2] = qHTS assay to identify small molecule agonists of the RXR signaling pathway - cell viability counter screen (AID 1159529);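 also: HEK 293T cells carrying an RXR-alpha UAS beta-lactamase reporter; series mostly up to about 77 µM; nearly all actives have a fitted effect of over 50% in size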
Method in brief: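 Viability read-out for the RXR-alpha agonist qHTS: luminescent CellTiter-Glo signal after 30 min at RT. HEK 293T bla reporter cells, 2% charcoal-stripped FBS, 16 hr compound incubation; tetraoctyl ammonium bromide as cytotoxic control.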

[3] = qHTS assay to identify small molecule antagonists of the retinoid acid receptor (RAR) signaling pathway - cell viability counter screen (AID 1159551); also: nearly all actives have a fitted effect of over 35% in size
Method in brief: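 Seed C3RL4 cells; next day add compound, then retinol to 1 uM final; incubate 6 h at 37 C; add CellTiter-Glo; read luminescence after 30 min at RT.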

[4] = qHTS assay to identify small molecule antagonists of the retinoic acid receptor (RAR) signaling pathway (AID 1159552; also: nearly all actives have a fitted effect of over 50% in size)
Method in brief: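 Using a RARE-driven luciferase construct in C3RL4 cells, retinol at 1 uM final provided the agonist stimulus while compounds were co-applied. After 6 hours at 37 C, luminescence was recorded to flag inhibitors of retinol signaling.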

[5] = qHTS assay to identify small molecule agonists of the retinoic acid receptor (RAR) signaling pathway (AID 1159553)
Method in brief: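 Activation of retinol signaling was monitored via a RARE luciferase reporter in C3RL4 cells. After 6 hr compound treatment at 37 C, detection reagent was added for 30 min at room temperature before luminescence reading.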

[6] = qHTS assay to identify small molecule antagonists of the estrogen related receptor (ERR) signaling pathway from Tox21 library - cell viability counter screen (AID 1224834); also: nearly all actives have a fitted effect of over 30% in size
Method in brief: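 CellTiter-Fluor fluorescence measured; ERR cells; 17.5 h compound incubation at 37 C; 30 min reagent step.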

[7] = target: Luciferin 4-monooxygenase (Photinus pyralis) (UniProt P08659); experiment: qHTS assay to identify small molecule inhibitors of firefly luciferase (AID 1224835); also: nearly all actives have a fitted effect of over 25% in size; also: potency is read from the fitted curve at half-maximal effect; as to activity change, negative = inhibition: series mostly up to about 120 µM
Method in brief: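 Inhibition of purified Photinus luciferase is measured by luminescence. Substrate levels (D-luciferin, ATP) sit at their KM values. Each compound is tested in a concentration series.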

[8] = qHTS assay to identify small molecule agonists of the constitutive androstane receptor (CAR) signaling pathway - cell viability counter screen (AID 1224836); also: series mostly up to about 92 µM; nearly all actives have a fitted effect of over 45% in size
Method in brief: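 Multiplexed viability check: HepG2-CYP2B6-hCAR cells, 15-point compound dosing, 0.75 uM PK11195 final, 23 h at 37 C, CellTiter-Fluor fluorescence.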

[9] = qHTS assay to identify small molecule antagonists of the constitutive androstane receptor (CAR) signaling pathway - cell viability counter screen (AID 1224837); also: series mostly up to about 92 µM; nearly all actives have a fitted effect of over 45% in size
Method in brief: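 Using CellTiter-Fluor, viability is scored in HepG2 cells stably carrying hCAR and a 2.2kb CYP2B6 reporter after 23 hr compound exposure across 15 concentrations, with CITCO present at 50 nM.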

[10] = target: Nuclear receptor subfamily 1 group I member 3 (Homo sapiens) (UniProt Q14994); experiment: qHTS assay to identify small molecule antagonists of the constitutive androstane receptor (CAR) signaling pathway (AID 1224838);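 also: HepG2 cells stably expressing hCAR with CYP2B6 luciferase reporter stimulated by CITCO; nearly all actives have a fitted effect of over 40% in size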
Method in brief: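 Reporter luminescence was quantified after 24 h exposure of hCAR/CYP2B6-2.2kb double-stable HepG2 cells to compounds at 15 concentrations in the presence of 50 nM CITCO final.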

[11] = target: Nuclear receptor subfamily 1 group I member 3 (Homo sapiens) (UniProt Q14994); experiment: qHTS assay to identify small molecule agonists of the constitutive androstane receptor (CAR) signaling pathway (AID 1224839);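 also: HepG2 cells stably carrying human CAR and a CYP2B6 luciferase reporter; series mostly up to about 92 µM; nearly all actives have a fitted effect of over 15% in size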
Method in brief: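 Using human hepatoma HepG2 cells engineered with hCAR and a CYP2B6-2.2kb reporter, 15-concentration compound series were incubated 24 h alongside PK11195 at 0.75 uM final, with luminescence quantified afterwards.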

[12] = qHTS assay to identify small molecule antagonists of the estrogen related receptor signaling pathway with the pleiotropic PPARgamma coactivator (PGC) from Tox21 10K library - cell viability counter screen (AID 1224840; active = well fitted cell-killing curve with a large enough effect in the repeat runs, not every such curve was filed as active; also: nearly all actives have a fitted effect of over 40% in size)
Method in brief: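 Here the PGC/ERR cells serve as a cytotoxicity control: they are exposed to compounds for 17.5 hours at 37 C, and live-cell signal is quantified using CellTiter-Fluor fluorescence.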

[13] = qHTS assay to identify small molecule antagonists of the estrogen related receptor signaling pathway with the pleiotropic PPARgamma coactivator (PGC) from Tox21 10K library (AID 1224841; call rule not given here; also: series mostly up to about 92 µM; actives are mostly falling curves and most rising ones were filed inactive; nearly all actives have a fitted effect of over 50% in size)
Method in brief: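 Each well held 2,000 PGC/ERR cells, pre-incubated six hours (37 C, 5% CO2). Test substances in DMSO were added by pin tool and left for 18 h at 37 C before luciferase detection by One-Glo.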

[14] = qHTS assay to identify small molecule agonists of the estrogen related receptor signaling pathway with the pleiotropic PPARgamma coactivator (PGC) from Tox21 10K library (AID 1224842); also: nearly all actives have a fitted effect of over 15% in size
Method in brief: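 Luminescence from One-Glo (30 min, room temperature) measured after PGC/ERR cells had 18 h at 37 C with pinned compound (23 nL in DMSO). Cells had been seeded at 2,000 per well and pre-incubated 6 h.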

[15] = qHTS assay to identify small molecule antagonists of the estrogen related receptor (ERR) signaling pathway - cell viability counter screen (AID 1224818);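 also: series mostly up to about 46 µM; viability measured after 17.5 h of compound exposure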
Method in brief: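 In the same ERR cell assay, compound-treated wells (17.5 h, 37 C) were multiplexed with a fluorogenic viability reagent, CellTiter-Fluor, read after 30 min to flag cytotoxic substances.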

[16] = qHTS assay to identify small molecule antagonists of the estrogen related receptor (ERR) signaling pathway (AID 1224819;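 also: luminescence from an ERR-driven luciferase reporter measured with One-Glo reagent; series mostly up to about 46 µM; nearly all actives have a fitted effect of over 50% in size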)
Method in brief: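 qHTS in ERR cells, 2,000/well, 1536 format. Cpd (DMSO) added after 6 h settle, 18 h 37 C. One-Glo luminescence, 30 min RT.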

[17] = qHTS assay to identify small molecule agonists of the estrogen related receptor (ERR) signaling pathway (AID 1224820)
Method in brief: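 Quantitative HTS of the LOPAC library used NTP ERR reporter cells treated 18 h at 37 C. Signal is luminescence after One-Glo addition and a 30 min room-temperature incubation.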

[18] = tested on: estrogen-related receptor alpha (ERRalpha) with PGC-1alpha coactivator, human; experiment: qHTS assay to identify small molecule antagonists of the estrogen related receptor signaling pathway with the pleiotropic PPARgamma coactivator (PGC) (AID 1224821; calls by dose curve)
Method in brief: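 Quantitative HTS for antagonism: PGC/ERR cells received compounds after 6 h attachment and were incubated 18 h at 37 C, with luminescence (One-Glo) as the endpoint.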

[19] = qHTS assay to identify small molecule antagonists of the estrogen related receptor signaling pathway with the pleiotropic PPARgamma coactivator (PGC) cell viability counter screen (AID 1224822; also: series mostly up to about 46 µM)
Method in brief: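 Compounds in DMSO, with positive and negative controls, were applied to PGC/ERR cells (2,000/well) and left 17.5 h at 37 C before CellTiter-Fluor detection.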

[20] = qHTS assay to identify small molecule agonists of the estrogen related receptor signaling pathway with the pleiotropic PPARgamma coactivator (PGC) (AID 1224823)
Method in brief: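 Cell-based luciferase assay in the NTP-supplied PGC/ERR line, 2,000 cells/well; 18 h compound exposure at 37 C, luminescence after One-Glo.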

Sequence of Retinoic acid receptor RXR-alpha (Homo sapiens) (P19793 whole entry, looked up): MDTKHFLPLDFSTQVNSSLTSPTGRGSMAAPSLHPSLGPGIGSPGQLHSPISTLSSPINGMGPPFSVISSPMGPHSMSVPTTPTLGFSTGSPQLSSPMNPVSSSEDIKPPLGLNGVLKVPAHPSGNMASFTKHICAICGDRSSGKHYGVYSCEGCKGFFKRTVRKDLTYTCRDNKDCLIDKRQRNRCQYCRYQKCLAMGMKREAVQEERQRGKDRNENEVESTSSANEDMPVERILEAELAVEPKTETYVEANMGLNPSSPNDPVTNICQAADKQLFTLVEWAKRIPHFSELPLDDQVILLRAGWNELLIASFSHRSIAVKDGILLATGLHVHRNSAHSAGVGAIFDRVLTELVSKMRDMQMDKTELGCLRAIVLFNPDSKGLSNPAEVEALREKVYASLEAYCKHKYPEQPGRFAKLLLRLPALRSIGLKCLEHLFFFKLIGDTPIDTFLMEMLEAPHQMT
Sequence of Luciferin 4-monooxygenase (Photinus pyralis) (P08659 whole entry, looked up): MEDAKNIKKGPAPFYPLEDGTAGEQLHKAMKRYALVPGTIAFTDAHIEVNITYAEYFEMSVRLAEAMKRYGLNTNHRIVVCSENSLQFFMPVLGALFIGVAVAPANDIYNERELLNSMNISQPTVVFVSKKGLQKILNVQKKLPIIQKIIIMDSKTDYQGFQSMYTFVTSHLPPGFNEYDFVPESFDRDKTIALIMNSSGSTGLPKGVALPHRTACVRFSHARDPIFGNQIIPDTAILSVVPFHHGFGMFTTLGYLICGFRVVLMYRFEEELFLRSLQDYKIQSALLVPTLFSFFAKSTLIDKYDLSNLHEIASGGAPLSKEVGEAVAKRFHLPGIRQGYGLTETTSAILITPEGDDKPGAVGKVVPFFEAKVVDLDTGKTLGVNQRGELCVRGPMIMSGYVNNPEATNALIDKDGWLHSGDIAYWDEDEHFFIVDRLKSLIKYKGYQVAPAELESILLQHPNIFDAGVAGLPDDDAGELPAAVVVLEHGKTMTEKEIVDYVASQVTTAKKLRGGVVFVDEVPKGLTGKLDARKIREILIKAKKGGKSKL
Sequence of Nuclear receptor subfamily 1 group I member 3 (Homo sapiens) (Q14994 whole entry, looked up): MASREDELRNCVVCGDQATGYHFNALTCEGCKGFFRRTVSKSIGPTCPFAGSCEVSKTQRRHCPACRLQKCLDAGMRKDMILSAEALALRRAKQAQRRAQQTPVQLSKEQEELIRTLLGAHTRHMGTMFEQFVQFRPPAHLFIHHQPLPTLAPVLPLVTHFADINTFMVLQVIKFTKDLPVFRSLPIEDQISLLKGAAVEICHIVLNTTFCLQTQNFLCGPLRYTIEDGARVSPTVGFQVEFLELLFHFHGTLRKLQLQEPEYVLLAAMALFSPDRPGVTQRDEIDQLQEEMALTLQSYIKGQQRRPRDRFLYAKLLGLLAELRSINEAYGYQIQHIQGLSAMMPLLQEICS

Structure (SMILES): CCCCNCCCC
- Potency [1]: inactive
- Potency [2]: inactive
- outcome [3]: inactive
- Potency [4]: inactive
- Potency [5]: inactive
- Potency [6]: inactive
- Potency [7]: inactive
- Potency [8]: inactive
- Potency [9]: inactive
- Potency [10]: inactive
- Potency [11]: inactive
- Potency [12]: inactive
- Potency [13]: inactive
- Potency [14]: inactive

Structure (SMILES): CCCCN1C[C@H](O)[C@@H](O)[C@H](O)[C@H]1CO
- Potency [1]: inactive
- Potency [2]: inactive
- outcome [3]: inactive
- Potency [4]: inactive
- Potency [5]: inactive
- Potency [6]: inactive
- Potency [7]: inactive
- Potency [8]: inactive
- Potency [9]: inactive
- Potency [10]: inactive
- Potency [11]: inactive
- Potency [12]: inactive

Structure (SMILES): CC(=O)N(CC(O)CN(C(C)=O)c1c(I)c(C(=O)NCC(O)CO)c(I)c(C(=O)NCC(O)CO)c1I)c1c(I)c(C(=O)NCC(O)CO)c(I)c(C(=O)NCC(O)CO)c1I (centres undefined)
- Potency [1]: inactive
- Potency [2]: inactive
- outcome [3]: inactive
- Potency [4]: inactive
- Potency [5]: inactive
- Potency [6]: inactive
- Potency [7]: inactive
- Potency [8]: inactive
- Potency [9]: inactive
- Potency [10]: inactive
- Potency [11]: inactive
- Potency [12]: inactive

Structure (SMILES): Cc1cc(S(=O)(=O)O)c(N)cc1Cl
- Potency [1]: inactive
- Potency [2]: inactive
- outcome [3]: inactive
- Potency [4]: inactive
- Potency [5]: inactive
- Potency [6]: inactive
- Potency [7]: inactive
- Potency [8]: inactive
- Potency [9]: inactive
- Potency [10]: inactive
- Potency [11]: inactive
- Potency [12]: inactive

Structure (SMILES): OCc1ccccc1O
- Potency [1]: inactive
- Potency [2]: inactive
- outcome [3]: inactive
- Potency [4]: inactive
- Potency [5]: inactive
- Potency [6]: inactive
- Potency [7]: inactive
- Potency [8]: inactive
- Potency [9]: inactive
- Potency [10]: inactive
- Potency [11]: inactive
- Potency [12]: inactive

Structure (SMILES): COC(=O)C(C)O (centres undefined)
- Potency [1]: 12.6 µM (active)
- Potency [2]: inactive
- outcome [3]: inactive
- Potency [4]: inactive
- Potency [5]: inactive
- Potency [6]: inactive
- Potency [7]: inactive
- Potency [8]: inactive

Structure (SMILES): NCCCN1CCN(CCCN)CC1
- Potency [1]: inactive
- Potency [2]: inactive
- outcome [3]: inactive
- Potency [4]: inactive
- Potency [5]: inactive
- Potency [6]: inactive
- Potency [7]: inactive
- Potency [8]: inactive
- Potency [9]: inactive
- Potency [10]: inactive
- Potency [11]: inactive
- Potency [12]: inactive

Structure (SMILES): O=C(O)CN(CCN(CC(=O)O)CC(=O)O)CCN(CC(=O)O)CC(=O)O
- activation [1]: 6.5% [at 15.8 µM]
- activity change, negative = cytotoxicity [2]: 2.65% [at 15.8 µM]
- activity change, negative = cytotoxicity [3]: 4.77% [at 19 µM]
- activity, negative = inhibition [4]: -10.7% [at 19 µM]
- Potency [5]: inactive
- outcome [15]: inactive
- outcome [16]: inactive
- outcome [17]: inactive
- outcome [18]: inactive
- outcome [19]: inactive
- outcome [20]: inactive
- viability change, negative = cytotoxic [6]: 4.74% [at 19 µM]
- activity change, negative = inhibition [7]: 2.77% [at 23.6 µM]
- viability change, negative = cytotoxic [8]: -25% [at 19 µM]
- activity change, negative = cytotoxicity [9]: -28.8% [at 19 µM]
- activity, negative = inhibition [10]: -23.7% [at 19 µM]
- activation [11]: -1.04% [at 19 µM]
- viability change, negative = cytotoxic [12]: 0.226% [at 19 µM]
- activity, negative = inhibition [13]: 0.933% [at 19 µM]
- activation [14]: 0.186% [at 19 µM]

Structure (SMILES): O=c1oc2c(O)c(O)cc3c(=O)oc4c(O)c(O)cc1c4c23
- activation [1]: 11.4% [at 15.8 µM]
- activity change, negative = cytotoxicity [2]: 8.17% [at 15.8 µM]
- activity change, negative = cytotoxicity [3]: -0.41% [at 19 µM]
- activity, negative = inhibition [4]: 3.23% [at 19 µM]
- Potency [5]: inactive
- viability change, negative = cytotoxic [6]: -2.26% [at 19 µM]
- Potency [7]: 12 µM (active)
- viability change, negative = cytotoxic [8]: -3.24% [at 19 µM]
- activity change, negative = cytotoxicity [9]: 9.67% [at 19 µM]
- activity, negative = inhibition [10]: 7.54% [at 19 µM]
- activation [11]: -0.67% [at 19 µM]
- viability change, negative = cytotoxic [12]: -7.93% [at 19 µM]
